PubChem BioAssay
Active and inactive are the calls of the source. The rule behind the calls is not given here.

These molecules were tested against Pantothenate synthetase (Mycobacterium tuberculosis (strain ATCC 25618 / H37Rv)) (UniProt P9WIL5) (assay: Recombinant Mtb pantothenate synthetase (PanC) inhibitors, coupled enzyme, confirmatory (AID 375;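 note: 0% = full reaction with vehicle and 100% = no enzyme background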)). Conditions: coupled enzyme assay; at 10 µM, hits give high values.
Chain of Pantothenate synthetase (Mycobacterium tuberculosis (strain ATCC 25618 / H37Rv)) (P9WIL5 whole entry, looked up): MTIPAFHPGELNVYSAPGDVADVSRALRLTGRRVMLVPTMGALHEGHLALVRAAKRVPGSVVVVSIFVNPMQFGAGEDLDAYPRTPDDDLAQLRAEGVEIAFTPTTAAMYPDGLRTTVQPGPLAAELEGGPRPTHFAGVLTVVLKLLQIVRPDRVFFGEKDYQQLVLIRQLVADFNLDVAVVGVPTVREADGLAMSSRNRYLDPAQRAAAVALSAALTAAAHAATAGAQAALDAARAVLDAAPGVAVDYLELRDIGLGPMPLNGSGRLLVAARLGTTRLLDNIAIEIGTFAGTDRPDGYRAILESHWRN

Structure (SMILES)	inhibition
O=c1c2c3nc4ccccc4nc3n(CC3CCCO3)c2ncn1CCc1ccccc1 (stereo unspecified)	9% (inactive)
COc1ccc(N2CCN(c3ncnc4c3cnn4-c3ccc(C)cc3C)CC2)cc1	8% (inactive)
C[C@]12CC[C@@H]3c4ccc(O)cc4CC[C@H]3[C@@H]1CC[C@@H]2OC(=O)CCC(=O)O	8% (inactive)
O=C1c2ccccc2C(=O)N1CCN1CCCCC1	7% (inactive)
Cn1cccc1Cc1nnc(SCC(=O)NCC2CCCO2)n1-c1ccc(F)cc1 (stereo unspecified)	0% (inactive)
CCN(CC)C(=O)Cn1ncc2c1-c1ccccc1OC2	0% (inactive)
CCCN(CCC)C(=O)CSc1nc2ccccc2c(=O)n1C1CCCC1	7% (inactive)
COc1cc(-c2nn3c(-c4cccnc4)nnc3s2)cc(OC)c1OC	6% (inactive)
COc1ccc(-c2nnc3ccc(SC(C(C)=O)C(C)=O)nn23)cc1OC	2% (inactive)
Cc1cccc(N2CCN(C(=O)CCn3c(=S)[nH]c4cc5c(cc4c3=O)OCO5)CC2C)c1 (stereo unspecified)	9% (inactive)
NC(=O)CSc1nnc(-c2ccc(O)cc2)n1Cc1ccco1	0% (inactive)
CCOC(=O)C1=C(CSc2nc(C)cc(C)c2C#N)OC(N)=C(C#N)C1c1cccs1 (stereo unspecified)	2% (inactive)
O=C(O)CN(c1ccccc1)C1SC(=O)NC1=O (stereo unspecified)	0% (inactive)
COc1ccc(-c2noc(CSc3nc(N)c(-c4ccccc4)c(=O)[nH]3)n2)cc1OC	9% (inactive)
Cc1cc(C)cc(NS(=O)(=O)c2ccc3[nH]c(=O)[nH]c3c2)c1	0% (inactive)
CC(=O)NC1(C(F)(F)F)NC(=O)N(CC(C)C)C1=O (stereo unspecified)	0% (inactive)
